Assay outcomes: PubChem, National Center for Advancing Translational Sciences (NCATS)
GLP1R cytotox = qHTS of GLP-1 Receptor Inverse Agonists: Cytotox Screen | AID 624418, 2012 | Potency, µM (series often up to 38.3 µM), usual class: inhibitors | HEK293 cAMP-luciferase reporter cells, luminescence, 24 h | 0.13% of 410,000 active;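 also: loss of luciferase light is scored as toxicity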
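To flag toxic compounds, the library was rerun on cells for 24 hr at 37 deg C and 5% CO2. Viability-linked luminescence was captured 12 min after adding luciferase detection reagent.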
D3 ag = qHTS of D3 Dopamine Receptor Agonist: qHTS; D(3) dopamine receptor (Homo sapiens), P35462; D3R DiscoveRx beta-arrestin cells, luminescence, 90 min; max activation, %; 0.58% of 410,000 active; AID 652048, 2013; in the data active = max activation above about 30%
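Agonist mode: compounds and dopamine controls were applied to plated cells for 90 min at 37 degrees C after an overnight attachment at 1500 cells/well. Luminescent read-out followed 30 - 60 minutes at room temperature with DiscoveRx detection reagent.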
GLP-1R inv ag = qHTS of GLP-1 Receptor Inverse Agonists (Inhibition Mode) | HEK293 GLP-1R CRE-luciferase, luminescence, 24 h; GLP-1R form is constitutively active | Potency, µM (series often up to 38.3 µM), hits mostly inhibitors | 1.6% of 410,000 active | AID 624417, 2012; also: nearly all actives have a fitted effect of over 55% in size
Target sequence (P43220 whole entry, looked up): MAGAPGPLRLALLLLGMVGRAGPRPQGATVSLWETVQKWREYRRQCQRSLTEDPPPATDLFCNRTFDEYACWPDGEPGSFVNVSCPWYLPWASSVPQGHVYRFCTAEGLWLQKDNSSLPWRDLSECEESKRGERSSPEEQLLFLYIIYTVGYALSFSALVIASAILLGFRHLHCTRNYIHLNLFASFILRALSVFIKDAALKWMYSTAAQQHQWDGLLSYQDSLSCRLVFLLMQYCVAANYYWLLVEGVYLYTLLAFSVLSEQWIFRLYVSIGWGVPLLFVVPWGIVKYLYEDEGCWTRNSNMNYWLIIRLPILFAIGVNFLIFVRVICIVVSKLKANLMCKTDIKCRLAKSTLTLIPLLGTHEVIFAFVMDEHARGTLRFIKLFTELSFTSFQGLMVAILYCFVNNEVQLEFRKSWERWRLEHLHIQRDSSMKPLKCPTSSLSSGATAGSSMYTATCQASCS
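Constitutively active GLP-1R drives a cAMP-responsive luciferase in stably transfected HEK293 cells; test compounds are added after overnight (12 h) attachment and left 24 hr, and signal loss in luminescence marks inhibition.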
D3 antag = qHTS of D3 Dopamine Receptor Antagonist: qHTS | D3R cells, DiscoveRx beta-arrestin luminescence, antagonist mode; stronger effect = lower value | max response, negative = inhibition, % | 2.5% of 360,000 active | AID 652054, 2013; in the data active = max response below about -50%; inconclusive = no clear call, values can overlap the other calls
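Cells expressing the human receptor were seeded at 1500 cells/well, incubated overnight at 37 degrees C in 5% CO2, then exposed to library compounds with dopamine controls for 90 minutes at 37 degrees C before luminescent detection.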
ClpP mod = qHTS Assay for Activators of ClpP; ATP-dependent Clp protease proteolytic subunit (Bacillus subtilis (strain 168)), P80244; purified B. subtilis ClpP, FRET peptide cleavage, 20 min; Potency, µM (highest dose often 57.5 µM); 1.9% of 340,000 active; AID 651965, 2013; active = well fitted falling curve with a large enough effect; inconclusive = small, poorly fitted or top-dose-only effect; inactive = no such curve, though single readings can be large or run the other way; also: the source files actives as falling curves though it sought activators and does not explain the sign; nearly all actives have a fitted effect of over 65% in size
Target sequence (P80244 whole entry, looked up): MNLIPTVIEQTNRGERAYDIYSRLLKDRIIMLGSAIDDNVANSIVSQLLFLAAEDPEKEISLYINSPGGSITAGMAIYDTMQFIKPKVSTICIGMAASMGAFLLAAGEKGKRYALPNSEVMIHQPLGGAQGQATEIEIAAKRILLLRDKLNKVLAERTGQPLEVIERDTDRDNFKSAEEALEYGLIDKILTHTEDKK
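Buffer: 100 mM Tris/HCl pH8, 100 mM KCl, 0.05% low protease BSA, 2.5% glycerol, 0.01% Tween-20. ClpP 10 microg/mL final; 20 min RT; delta FRET normalized to ADEP and DMSO controls.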
GLP1R ag = qHTS of GLP-1 Receptor Agonists | Glucagon-like peptide 1 receptor (Homo sapiens), P43220 | HEK293 GLP-1R CRE-luciferase, luminescence, 4-6 h; cells express a hypersensitive GLP-1R form | Potency, µM (titrated, usually from 45.6 µM), most hits filed as activators | 0.007% of 380,000 active | AID 624172, 2012
Large screens that a line does not name were inactive. This is a sample that favours compounds with a hit; in the whole collection about 5.7% have one here. Unless noted, calls follow the shape of the dose curve; as a rule, active = well fitted curve in the direction sought with a large enough effect; inconclusive = small, poorly fitted or top-dose-only effect, or another doubt; inactive = no such curve, though single readings can be large; an effect the other way counts as inactive or inconclusive.

CCOC(=O)/C=C/[C@H]1CCc2cccc(C)c2O1	D3 antag -63
CC(NS(=O)(=O)c1cccc(Cl)c1)C(=O)Nc1ccc(-c2nc3ccccc3s2)cc1 (centres undefined)	ClpP mod 35µM
O=C(CN1C(=O)COc2ccc(S(=O)(=O)N3CCCCC3)cc21)NCc1ccc(Cl)cc1	GLP-1R inv ag 10µM
COCCNc1nc(-c2ccc(OC)cc2C)c2sc(-c3ccccc3)cc2n1	GLP-1R inv ag inconclusive, ClpP mod inconclusive
Cc1cccc(C)c1NC(=O)Nc1nnc([C@H]2C[C@H](O)[C@@H](CO)O2)s1	none
COC(=O)[C@H](C)N(Cc1ccc(Cl)c(Cl)c1)S(=O)(=O)CCN1CCN(c2ccccc2)CC1	D3 antag -70.8
Cc1c(-c2ccccc2Br)nc2ccccc2c1C(=O)O	none
CC(C)C1NC(C(=O)O)Cc2c1[nH]c1ccccc21 (centres undefined)	none (no result: ClpP mod)
COc1cccc(CN2C(=O)N(c3ccc(C)cc3)C(=O)C2CC(=O)Nc2cc(OC)cc(OC)c2)c1 (centres undefined)	GLP-1R inv ag inconclusive (no result: D3 antag, GLP1R ag)
COC(=O)c1cccnc1-n1c(=O)c2cccnc2n(CC(=O)Nc2ccccc2F)c1=O	none (no result: D3 antag, GLP1R ag)
CCOCCOc1cc(NCc2ccccc2)c2ncn(C(C)C)c2c1	GLP-1R inv ag inconclusive, D3 antag inconclusive
COc1cc(O)c(C(CCN2CCCC2)c2ccc3c(c2)OCO3)c(OC)c1 (centres undefined)	none
Cc1c(C(=O)N(C)C2CCCCC2)sc2ncnc(N3CCN(c4ccccc4F)CC3)c12	GLP-1R inv ag 12.6µM
Cc1ccc(-c2noc(CN(C3CCCCC3)S(=O)(=O)c3ccc(C)cc3)n2)cc1	GLP-1R inv ag inconclusive (no result: D3 antag, GLP1R ag)
O=C(Nc1cccc(F)c1)c1oc2ccccc2c1NC(=O)C12CC3CC(CC(C3)C1)C2	none (no result: D3 antag)
COc1ccc(S(=O)(=O)N2CCN(Cc3ccccc3OC)CC2)cc1	none
CC(C)C[C@@H](N)C(=O)O	none (no result: GLP1R cytotox, GLP-1R inv ag, D3 antag, ClpP mod)
COc1ccc(C(NC(=O)C2CCN(Cc3ccc(Oc4ccccc4)cc3)CC2)c2ccccn2)cc1 (centres undefined)	GLP-1R inv ag inconclusive, D3 antag -55
Cc1ccc(N2C(=O)N(CC(=O)Nc3c(C)cc(C)cc3Cl)C(=O)C2C)cc1 (centres undefined)	GLP-1R inv ag 10µM (no result: ClpP mod)
Cc1ccc(C2(C)NC(=O)N(CC(=O)NC(=O)NC(C)(C)C)C2=O)cc1 (centres undefined)	D3 ag 32.5
CSc1nnc(-c2cccn(Cc3ccccc3)c2=O)o1	none (no result: ClpP mod)
CC(C)NC(=O)C1(C)CCN1Cc1cccc(C#N)c1 (centres undefined)	none
CC(=O)c1ccc(OCc2cc(C(=O)N(C)CCOc3ccc(C)cc3)no2)cc1	GLP-1R inv ag 10µM
COCCNC(=O)C1(C)CCCN(Cc2ccc(-c3ccccn3)cc2)C1 (centres undefined)	none
COCCNC(=O)CC(NS(=O)(=O)c1ccc(NC(C)=O)cc1)C(C)C (centres undefined)	ClpP mod 32µM
COc1ccc(NC(=O)C2CCN(Cc3cnn(-c4ccccc4)c3-n3cccc3)CC2)cc1OC	GLP-1R inv ag inconclusive, D3 antag -73
O=C(/C=C/c1ccc(Br)cc1)NC(=S)NNC(=O)c1ccco1	D3 antag -84
C1=C(CCNc2nnnn2-c2ccccc2)CCCC1	GLP-1R inv ag inconclusive, D3 antag -61
CN1CCCN(Cc2ccccc2Br)CC1	GLP-1R inv ag inconclusive, D3 antag -51.3
Cc1csc(C)[n+]1CCC1CCCCC1	none (no result: GLP1R cytotox, D3 ag, GLP-1R inv ag, D3 antag, GLP1R ag)
O=c1[nH]c(=O)c2ncn(C3OC(CO)C(O)C3O)c2[nH]1 (centres undefined)	none (no result: GLP1R cytotox, D3 ag, GLP-1R inv ag, D3 antag, GLP1R ag)
Clc1cc2nc[nH]c2cc1Cl	D3 ag 37
CC1(C(=O)NCc2ccccc2)CN(S(C)(=O)=O)CC(=O)N1CCc1ccc(O)cc1 (centres undefined)	none (no result: GLP1R ag)
O=C(CSc1nnnn1-c1cccc2c1CCCC2)N1CCCC1	GLP-1R inv ag inconclusive
CCOc1ccc(S(=O)(=O)Nc2cc(SCC(=O)O)c(O)c3ccccc23)cc1	D3 antag -51
O=C(NCCCCNCCCNC(=O)c1ccccc1)c1ccccc1	D3 antag -51
CCOc1ccccc1NC(=O)C1CCCN1S(=O)(=O)c1ccc2nc(-c3ccccc3)[nH]c2c1 (centres undefined)	GLP-1R inv ag inconclusive, ClpP mod inconclusive (no result: D3 antag, GLP1R ag)
CC1CCN(S(=O)(=O)c2ccc3c(c2)N(CC(=O)NCCCN2CCCC(C)C2)C(=O)CS3)CC1 (centres undefined)	GLP-1R inv ag inconclusive
CNc1ccc2ncc(-c3ccc(OC)c(OC)c3)n2n1	none
COc1cc(Cl)c(C)cc1Nc1nc2ccccc2n2cnnc12	none (no result: D3 antag, GLP1R ag)
Cc1ccc(C(c2cc(Cl)c3cccnc3c2O)N2CCN(C)CC2)cc1 (centres undefined)	GLP-1R inv ag inconclusive, D3 antag -117.7 (no result: ClpP mod)
O=[N+]([O-])c1ccccc1C=NN1CCCCCC1	GLP-1R inv ag inconclusive
CCc1ccccc1OCC(=O)Nc1ccc(S(N)(=O)=O)cc1	none
O=C(Nc1ccccc1C(=O)NCc1ccccc1)c1ccccc1	D3 antag inconclusive
CCCc1cc(N2CCN(c3ccccn3)CC2)n2nc(C)c(-c3ccccc3)c2n1	ClpP mod 28µM
N=C(N)c1ccc(OCCCOc2ccc(C(=N)N)cc2)cc1	none (no result: GLP1R cytotox, GLP-1R inv ag, D3 antag, ClpP mod)
Cc1ccc(S(=O)(=O)N2CCN(C(=O)C(O)c3ccccc3)CC2)cc1 (centres undefined)	none (no result: GLP1R ag)
COc1ccc(Cl)cc1-n1c(=S)sc2c(=O)[nH]c(SCC(=O)NCC3CCCO3)nc21 (centres undefined)	D3 antag -58
COc1cc(NS(=O)(=O)c2ccc(NC(=O)c3ccc(Cl)cc3Cl)cc2)nc(OC)n1	none (no result: D3 antag, GLP1R ag)
NC(=S)N/N=C/c1ccccc1	none
c1ccc(-c2noc(-c3cccc4ccccc34)n2)nc1	GLP-1R inv ag inconclusive, ClpP mod 39.8µM
CCC(C)Sc1nc2ccccc2c(=O)[nH]1 (centres undefined)	GLP-1R inv ag inconclusive, ClpP mod 25.1µM
O=C(Cc1ccc(Br)cc1)Nc1cccc(S(=O)(=O)N2CCCCC2)c1	GLP-1R inv ag 10µM
CCOC(=O)C1CCN(C(=O)CCS(=O)(=O)c2ccc3c(c2)CCN3C(=O)CC)CC1	D3 antag inconclusive, ClpP mod 20µM
O=C(O)c1ccc(/C=N/Nc2ccc(F)cc2F)cc1	GLP-1R inv ag inconclusive
CCCOC(=O)c1cccc(NC(=O)c2c(-c3ccccc3Cl)noc2C)c1	GLP-1R inv ag 8.91µM (no result: D3 antag, GLP1R ag)
Cc1ccc(C)c(N2CCN(C(=O)CCCOc3cc(=O)n(C)c4ccccc34)CC2)c1	GLP1R cytotox inconclusive, D3 ag 79
CCC(=O)c1ccc(OCC(O)CN(CCc2ccccc2)Cc2ccccc2)cc1 (centres undefined)	GLP-1R inv ag 8.91µM, D3 antag inconclusive
